Data on 40 compounds can be found in PubChem BioAssay (NCATS).

Values without a mark were called inactive. How the calls were made is not given here.
Potency means the concentration at half of the fitted maximal effect.

The subject of the experiment is HIV-1 nucleocapsid protein NCp7 (binding to TG oligonucleotide). In words: HIV Nucleocapsid (AID 346).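 Further: potency is for inhibitors that block NC binding and lower polarization.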 Conditions: HIV-1 NC / fluorescein-TGTGTGTG probe, fluorescence polarization. Put shortly:
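Fluorescence polarization readout: labelled TG4xF oligo (10 nM) with 100 nM nucleocapsid protein, high-salt (250mM NaCl) Hepes pH 7.5 buffer containing zinc and fresh reducing agents. Compounds added by pin tool; incubation 1 hr, room temperature.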
With `O=C(Nc1cccc(F)c1)N1CCCC2(CCN(C(=O)c3cnccn3)CC2)C1`, the Potency was greater than 20 µM.

On to `c1ccc(CNc2ccnc(-c3ccoc3)n2)cc1`, for which the Potency was greater than 20 µM.

Regarding `COc1cccc(Cn2c(=O)c(-c3ccc(F)cc3)nc3cnc(N4CCNCC4)nc32)c1`, the Potency is greater than 20 µM.

With `COc1ncc2ncc(=O)n(Cc3cccs3)c2n1`, the Potency was greater than 20 µM.

Regarding `CN1CCN(c2ncncc2-c2ccc(C(=O)N(C)C)cc2)CC1`, the Potency was greater than 20 µM.

Consider `CCNc1ncc2nc(-c3ccc(Cl)cc3)c(=O)n(Cc3cccc(OC)c3)c2n1`, for which the Potency was 14.6 µM.

Turning to `O=S(=O)(c1ccccc1)N1CCC2(CC1)CN(Cc1ccccc1)C2`, the Potency is greater than 20 µM.

With `COc1ccc(NC(=O)N2CCCC3(CCN(C(=O)c4ccc(OC)cc4)CC3)C2)cc1`, the Potency is greater than 20 µM.

With `COCCNc1ncnc2ccc(-c3ccccc3C)cc12`, the Potency was greater than 20 µM.

In the case of `COc1ccc2[nH]cc(CCNc3ncnc4ccc(-c5ccc(C(=O)N(C)C)cc5)cc34)c2c1`, the Potency is greater than 20 µM.

For the compound `O=c1c(-c2ccc(F)cc2)nc2cncnc2n1Cc1ccc(F)cc1`, the Potency was greater than 20 µM.

For `COc1ccc2[nH]cc(CCNc3ccnc(-c4ccccc4C(F)(F)F)n3)c2c1`, the Potency is greater than 20 µM.

In the case of `Cn1c(=O)c(CCc2ccccc2)nc2cncnc21`, the Potency is greater than 20 µM.

Regarding `CN(C)C(=O)c1ccc(-c2nccc(Nc3ccc(F)cc3)n2)cc1`, the Potency was greater than 20 µM.

With `Cc1noc(C)c1C(=O)N1CCC2(CC1)CN(c1ncccn1)C2`, the Potency was greater than 20 µM.

For `COC(=O)N1CCC2(CC1)CCN(C(c1ccccc1)c1ccccc1)CC2`, the Potency was greater than 20 µM.

Take `COc1cccc(Nc2ncc3nc(C)c(=O)n(Cc4cccs4)c3n2)c1`: the Potency was greater than 4 µM.

On to `CN(C)C(=O)c1ccc(-c2nccc(NCc3cccs3)n2)cc1`, for which the Potency is greater than 20 µM.

For the compound `COCCn1c(=O)cnc2cnc(Oc3ccc(OC)cc3)nc21`, the Potency is greater than 20 µM.

As for `COc1ccc(-c2nc3cnc(N4CCOCC4)nc3n(CCc3ccccc3)c2=O)cc1`, the Potency was greater than 20 µM.

Turning to `COc1ccc(-c2nc3cnc(N(C)C)nc3n(Cc3cccs3)c2=O)cc1`, the Potency is greater than 20 µM.

On to `CC(C)NC(=O)N1CCC2(CC1)CCN(C(=O)c1cnccn1)CC2`, for which the Potency was greater than 20 µM.

With `CC(C)NC(=O)N1CC[C@@]2(CCCN(C(=O)c3cccn3C)C2)C1`, the Potency is greater than 20 µM.

Turning to `CS(=O)(=O)N1CCC2(CCCN(C(c3ccccc3)c3ccccc3)C2)CC1`, the Potency was greater than 20 µM.

Take `c1cncc(CNc2nc(-c3ccoc3)nc3ccccc23)c1`: the Potency was greater than 20 µM.

For the compound `O=c1c(-c2cc(F)cc(F)c2)nc2cnc(N3CCNCC3)nc2n1CCc1ccccc1`, the Potency was greater than 20 µM.

In the case of `c1cncc(CNc2ncncc2-c2cccnc2)c1`, the Potency was greater than 20 µM.

For the compound `COc1cccc(Cn2c(=O)cnc3cnc(OC)nc32)c1`, the Potency is greater than 20 µM.

Take `Cc1cnc(CNc2cc(-c3ccoc3)ncn2)cn1`: the Potency was greater than 20 µM.

Turning to `O=C(Nc1ccccc1)N1CCC2(CC1)CCN(S(=O)(=O)c1ccccc1)CC2`, the Potency is greater than 20 µM.

For `COc1cccc(-c2ccc3ncnc(NCCN4CCOCC4)c3c2)c1`, the Potency was greater than 20 µM.

With `O=C(c1ccco1)N1CCC2(CC1)CCN(c1cccc(-c3ccccc3)c1)CC2`, the Potency is greater than 20 µM.

With `COc1ccc(Oc2ncc3ncc(=O)n(CCc4ccccc4)c3n2)cc1`, the Potency was greater than 20 µM.

`COC(=O)N1CCC2(CC1)CN(C(=O)Nc1cccc(C#N)c1)C2`: the Potency is greater than 20 µM.

As to `N#Cc1cccc(-c2cncnc2NCCc2cnc[nH]2)c1`, the Potency was greater than 20 µM.

On to `COc1cccc(Cn2c(=O)c(-c3ccc(Cl)cc3)nc3cncnc32)c1`, for which the Potency is greater than 20 µM.

As to `CS(=O)(=O)N1CCC2(CCN(c3ccccc3)CC2)CC1`, the Potency was greater than 20 µM.

In the case of `Cc1noc(C)c1C(=O)N1CCC2(CCCN(c3ncccn3)C2)CC1`, the Potency is greater than 20 µM.

With `COc1cccc(-c2nc(NCc3ccccc3)c3ccccc3n2)c1`, the Potency is greater than 20 µM.

For `O=C(c1ccco1)N1CCC2(CCN(Cc3ccccc3)CC2)CC1`, the Potency was greater than 20 µM.
